Assay results reported in PubChem BioAssay (NCI).
Compounds without any hit were thinned out: in the full panel of roughly 83,000, 20% have a hit.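 Values shown are percent growth following 48 h exposure of cells in 96-well plates to a single concentration of compound; below 10 was considered active.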 A number with no mark means an inactive call. Calls of active or inactive are those of the source.

Tests used:
Assay in all cases: NCI-60 one-dose screen, 48 h (100 = growth as untreated, 0 = no growth, -100 = all killed)
Conditions in all cases: 10 µM unless noted
DU-145 prostate = system: DU-145 prostate
K-562 leukemia = system: K-562 leukemia
MALME-3M melanoma = system: MALME-3M melanoma
MDA-MB-231 breast = system: MDA-MB-231 breast
RXF 393 renal = system: RXF 393 renal
SF-268 CNS = system: SF-268 CNS
SF-295 CNS = system: SF-295 CNS
SF-539 CNS = system: SF-539 CNS
UACC-257 melanoma = system: UACC-257 melanoma
M14 melanoma = system: M14 melanoma

Row | SMILES | growth (DU-145 prostate) [%] | growth (K-562 leukemia) | growth (MALME-3M melanoma) | growth (MDA-MB-231 breast) | growth (RXF 393 renal) | growth (SF-268 CNS) [%] | growth (SF-295 CNS) | growth (SF-539 CNS) | growth (UACC-257 melanoma) [%] | growth (M14 melanoma)
1 | O=C(NCCCCO)c1cncnc1Nc1ccc2c(ccn2Cc2cccc(F)c2)c1 | 96.2 | 82.5% | 93.9% | 69.3% | 101% | 99.3 | 97.6% | 94.4% | 96.7 | 89.9%
2 | COC(=O)[C@@]1(C)CC[C@]2(C)CC[C@]3(C)C4=CC=C5C(=CC(=O)C(O)=C5C)[C@]4(C)[C@@H](O)C[C@@]3(C)[C@@H]2C1 | 21.3 | 8.3% (active) | 7.58% (active) | -0.344% (active) | -35.1% (active) | 62.5 | 74.8% | -8.84% (active) | 32 | 7.16% (active)
3 | COc1ccc(-c2cn(Cc3cc4ccccc4s3)nn2)cc1OCCN1CCCCC1 | 85.7 | 16.3% | 5.75% (active) | 45.9% | 44.2% | 70.8 | 70.6% | 79.7% | 41.1 | -29.4% (active)
4 | O=c1oc2c(cnc3ccccc32)cc1-c1cccc(Cl)c1 | 108 | 89% | 103% | 97.6% | 112% | 98.8 | 101% | 95.2% | 101 | 112%
5 | Cc1ccc(C)c2c1sc1nc(N3CCOCC3)c(C#N)c(=O)n12 | 103 | 151% | 97.1% | 92% | 114% | 88 | 61.7% | 96.4% | 112 | 92.9%
6 | O=C(/C=C/c1ccccc1)N(C1CCCCC1)C1CCCCC1 | 104 | 81.1% | 104% | 86% | 84.7% | 104 | 78.1% | 105% | 80.7 | 87.6%
7 | N#Cc1c(-c2ccccc2)cc(-c2ccccc2)n(CCCCC(=O)NO)c1=O | 20.2 | 6.77% (active) | 11.5% | 25.6% | -16.5% (active) | 43 | 1.64% (active) | 24.3% | 35.8 | 19.1%
8 | COc1nc(/C=C\Nc2ccc3c(c2)OCCOCCOCCOCCO3)nc(OC)n1 | 97.2 | 101% | 85% | 91.2% | 100% | 92.8 | 91.2% | 96.9% | 105 | 96.4%
9 | CC1(C)N=C(N)N=C(N)N1c1ccc(S(=O)(=O)Nc2nccs2)cc1 | 103 | 98.9% | 99.3% | 103% | 105% | 94.3 | 101% | 95.1% | 98.5 | 99.6%
10 | CS(=O)(=O)Nc1cc(-c2ccc3ncnc(Nc4ccc5c(cnn5Cc5ccncc5)c4)c3c2)cnc1Cl | 78.9 | 53.5% | 20.8% | 43.4% | 21.1% | 45 | 84.5% | 50.3% | 59.4 | 56.2%
11 | CNC(=O)c1cc(Oc2ccc3c(c2)sc2nc(-c4ccc(Cl)c(C(F)(F)F)c4)cn23)ccn1 | 74 | 30% | 47.4% | 77.1% | 87.1% | 73.7 | 48.5% | 64.4% | 35.9 | 69.5%
12 | Cn1c(=O)c2[nH]c(SC/C(=N/O)c3ccc(Br)cc3)nc2n(C)c1=O | 68.4 | 67.1% | 20% | -5.9% (active) | -73.4% (active) | 50 | 13.9% | -53.6% (active) | 84 | 58.8%
13 | c1cc(OCCCCCOc2cccc(-c3nc4ccccc4[nH]3)c2)cc(-c2nc3ccccc3[nH]2)c1 | 33.2 | 9.81% (active) | -13.6% (active) | 19.6% | 6.51% (active) | 61.3 | 8.95% (active) | 28.3% | 22.9 | 20.1%
14 | CC(=O)N1N=C(c2ccc(Nc3nc(Nc4ccc(F)cc4)nc(Nc4ccc(F)cc4)n3)cc2)CC1c1ccc(N(C)C)cc1 (stereo not given) | 78.2 | 16.8% | 42.1% | 70% | 9.66% (active) | 74.4 | 18.2% | 65.5% | 74.2 | 40.2%
